Screening results as filed in PubChem.
CHT inh = human CHT choline transport inhibition; CHT-expressing cells, membrane potential dye, choline response; active compounds read low; B-score at 10 µM; actives 0.86% (n = 310,000); AID 488975;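 active means B-score over 3 SD under the library average, and starting fluorescence ratio not unusually high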;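 further: choline stimulus applied at its EC90 after an EC20 pre-addition; B-score computed on integrated fluorescence ratio after choline addition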
Target sequence (Q9GZV3 whole entry, looked up): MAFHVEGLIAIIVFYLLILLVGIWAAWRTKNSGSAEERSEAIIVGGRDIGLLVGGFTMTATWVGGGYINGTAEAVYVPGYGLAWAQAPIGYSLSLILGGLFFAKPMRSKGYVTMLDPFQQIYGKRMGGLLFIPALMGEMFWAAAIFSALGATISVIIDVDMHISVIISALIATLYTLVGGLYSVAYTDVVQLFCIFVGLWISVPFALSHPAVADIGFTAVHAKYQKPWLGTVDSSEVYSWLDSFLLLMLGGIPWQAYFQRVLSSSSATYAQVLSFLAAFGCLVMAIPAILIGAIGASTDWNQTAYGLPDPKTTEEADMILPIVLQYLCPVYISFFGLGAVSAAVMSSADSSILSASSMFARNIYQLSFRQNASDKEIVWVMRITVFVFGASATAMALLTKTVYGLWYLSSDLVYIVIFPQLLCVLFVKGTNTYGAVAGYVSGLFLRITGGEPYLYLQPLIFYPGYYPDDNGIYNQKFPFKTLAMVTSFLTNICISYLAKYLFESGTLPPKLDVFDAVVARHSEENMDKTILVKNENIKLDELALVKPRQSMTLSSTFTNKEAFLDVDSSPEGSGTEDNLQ
MEKK2 WT-MEK5 = raises or lowers MEK5 binding to wildtype human MEKK2 PB1 domain. binding response (% of control), % at 10 µM. actives 1.1% (n = 290,000). Q9Y2U5. bead flow cytometry, Alexa488-MEK5 binding to MEKK2 WT; actives lie on both sides; in the data active means binding response below about 67% or above about 130%
MEKK2mut PB1 HTS = signal of MEK5 binding to mutant human MEKK2 PB1 domain | bead flow cytometry, Alexa488-MEK5 binding to MEKK2 mutant | percent response, % at 10 µM | actives 0.35% (n = 290,000); in the data active means percent response above about 24%, passing the limit was not always enough
SUMO Mot1 rescue = SUMOylation pathway inhibition by Mot1-301 growth rescue. S. cerevisiae Mot1-301 growth rescue, ATP luminescence, 38.5C; percent above DMSO median, 100 means doubled. growth rescue, % at 18.8 µM. actives 1% (n = 320,000);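 active means every valid replicate shows activation above 250% relative to neutral control wells; inactive means the rest, any valid replicate at or below 250%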
MEKK3 PB1 HTS = raises or lowers MEK5 binding to the human MEKK3 PB1 domain; actives 1.4% (n = 290,000); AID 1529; bead-based flow cytometry, Alexa488-MEK5 binding to MEKK3; actives lie on both sides; 0 = blocked by unlabeled MEK5, 100 = vehicle; binding response (% of control), % at 10 µM;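 active means binding response more than 3 SD above or below the average of its plate-row segment, actives on both sides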;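 further: Alexa488 bead fluorescence after subtracting the streptavidin-only scavenger bead signal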
CHT allo act = allosterically activates the human high affinity choline transporter. Q9GZV3. CHT-expressing cells, membrane potential dye, choline EC20; active compounds read high; LV-AA mutant CHT in HEK293 cells. B-score at 10 µM. actives 0.49% (n = 310,000). AID 488977;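 active means initial fluorescence not abnormally high and integrated response B-score, plate-corrected, over 3 SD above library mean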
CHT act confirm = human CHT activation, confirmatory screen; CHT-expressing cells, membrane potential dye fluorescence (FDSS); % of choline EC20–EC90 response window; HEK293 expressing CHT LV-AA mutant; choline added at its EC20; activation, % at 10 µM; actives 91% (n = 2,500); shares compounds with CHT allo act;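 active means primary screen active, with duplicate mean activation above negative control mean plus 3 SD, cut at about 11% in these data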
HEK293 MP dye = counter-screen for CHT activators: effect in parental HEK293 cells; shares compounds with CHT allo act; membrane potential dye fluorescence (FDSS); measured after EC20 choline addition; ratio readout change at 10 µM, hits read low; actives 62% (n = 2,500); AID 623908;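 active means duplicate-averaged ratio beyond 3 SD from buffer wells, up or down, though filed actives are nearly all decreases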
Large screens that a line does not name were inactive (follow-up assays come after a bar, where shown). Compounds with a hit are over-represented: about 4.1% of the library has one in this group of screens.

CNC(=S)Nc1cc(S(=O)(=O)Nc2cc(Cl)ccc2Cl)ccc1N1CCCC1	none | CHT act confirm 14 | HEK293 MP dye inactive
CC(C)C1Oc2ccccc2N(CC(=O)NC2CCCCC2)C1=O (configuration not stated)	none | CHT act confirm 9.8 | HEK293 MP dye inactive
COc1ccc(-c2nc3cnccn3c2Nc2ccc(C)cc2)cc1	none | CHT act confirm 35.6 | HEK293 MP dye -28.3
Cc1nn(-c2ccccc2)c(C)c1/C=N/n1c(-c2ccc(Cl)cc2)n[nH]c1=S	none | CHT act confirm inactive | HEK293 MP dye inactive
COc1cc(/C=N/O)ccc1Oc1cnccn1	none
Cn1cc(/C=N\NC(=O)C2COc3ccccc3O2)c2ccccc21 (configuration not stated)	none
CCS(=O)(=O)Nc1ccc(C2=NN(S(C)(=O)=O)C(c3cccs3)C2)cc1 (configuration not stated)	none
Clc1ccc(-c2nc3ccncc3[nH]2)cc1	CHT allo act 6.77 | CHT act confirm 51.6 | HEK293 MP dye -50.8
Cc1noc(C)c1CSc1nc2ccccc2c(=O)n1-c1ccc(Cl)cc1	none
CCn1c(C(=O)NCCCc2ccccc2)cc2sccc21	CHT allo act 6.56 | CHT act confirm 25.1 | HEK293 MP dye inactive
C=CCc1cc(C(=O)N2CCCCC2)ccc1O	none
Cc1cc(N2CCN(C)CC2)nc(N2CCOCC2)n1	CHT allo act 8.35 | CHT act confirm 45.0 | HEK293 MP dye -90.6
COc1ccc(N(CC(=O)N2CCc3ccccc3C2)S(C)(=O)=O)cc1Cl	none
C[C@H](NC(=O)c1nc[nH]c1C(=O)NC1CCN(C(=O)OC(C)(C)C)CC1)C(=O)OCc1ccccc1	none
CCOC(=O)c1c(-c2ccccc2)csc1NC(=O)CSc1nncs1	none | CHT act confirm 28.5 | HEK293 MP dye inactive
Cc1ccc(C(=O)C2CCN(CC(=O)Nc3nc(C)cs3)CC2)cc1	none
O=C1NC2(CCCCCC2)N=C1c1ccc(Br)cc1	none
CCN(C(=O)COC(=O)CCc1c[nH]c2ccccc12)c1c(N)n(Cc2ccccc2)c(=O)[nH]c1=O	none (no result: MEKK2 WT-MEK5, MEKK2mut PB1 HTS, MEKK3 PB1 HTS)
Cc1ccnc(NC(=O)C2CCCN(S(=O)(=O)c3ccc4[nH]c(=O)ccc4c3)C2)c1 (configuration not stated)	none
O=C(NCC(c1ccco1)N1CCc2ccccc2C1)c1cccc(F)c1 (configuration not stated)	none (no result: MEKK2 WT-MEK5, MEKK2mut PB1 HTS, MEKK3 PB1 HTS) | CHT act confirm 11 | HEK293 MP dye inactive
Cc1nnc(NCc2ccncc2)c2ccccc12	CHT allo act 7.07 | CHT act confirm 56.1 | HEK293 MP dye -46.4
CC(=C\C(=O)O)/C(=C/c1ccc(C)o1)C(=O)O	none
O=C(Nc1ccnn1C1CCN(CCCc2ccccc2)CC1)c1ccccc1Cl	none
COCCNc1ccnc2c(Cl)cccc12	CHT allo act 6.3 | CHT act confirm 56.6 | HEK293 MP dye -61.3
Cn1c(/C=N/n2cnnc2)nc2ccccc21	CHT allo act 6.55 | CHT act confirm 59.8 | HEK293 MP dye -48.3
COc1ccc(OC)c(/C=C2\SC(=S)N(NS(=O)(=O)c3ccc(C)cc3)C2=O)c1	none
Cc1cc(N2CCN(Cc3cn(C)nc3-c3ccccc3F)CC2)cc(C)n1	none | CHT act confirm 77 | HEK293 MP dye -74
CCOC(=O)COc1ccc2c(C#N)c3ccccn3c2c1	none (no result: CHT inh, SUMO Mot1 rescue, CHT allo act)
CCOC(=O)C1CCCN(C(=O)C2CCC(CNS(=O)(=O)c3ccc(NC(C)=O)cc3)CC2)C1 (configuration not stated)	SUMO Mot1 rescue 281.7 | CHT act confirm inactive | HEK293 MP dye inactive
COCCCNC(=O)CCC(=O)Nc1ccc2nc(N3CCOCC3)cc(C)c2c1	CHT allo act 7.97 | CHT act confirm 37.0 | HEK293 MP dye -52
COc1ccc(C(=O)c2c(N)sc3c2CCN(C)C3)cc1	CHT allo act 8.3 | CHT act confirm 40.9 | HEK293 MP dye -53.2
CN(C)CCC1CCN(c2cc(C#N)c(C#N)cc2[N+](=O)[O-])CC1	CHT allo act 7.2 | CHT act confirm 58 | HEK293 MP dye -64
CC1CC1C(=O)OCC(=O)Nc1cc(S(=O)(=O)N2CCCCC2)ccc1Cl (configuration not stated)	none (no result: CHT inh, MEKK2 WT-MEK5, MEKK2mut PB1 HTS, MEKK3 PB1 HTS, CHT allo act)
CNC[C@H]1Oc2ccc(NC(=O)Cc3cn(C)c4ccccc34)cc2CC(=O)N([C@@H](C)CO)C[C@H]1C	none (no result: CHT inh, MEKK2 WT-MEK5, MEKK2mut PB1 HTS, MEKK3 PB1 HTS, CHT allo act)
Fc1ccc(C(c2nnnn2C2CCCC2)N(Cc2ccco2)CC2CCCO2)cc1 (configuration not stated)	CHT allo act 8.6 | CHT act confirm 46 | HEK293 MP dye inactive
Cc1cc(C)nc(/N=C(\N)Nc2ccc(S(=O)(=O)Nc3nccc(C)n3)cc2)n1	CHT allo act 7.25 | CHT act confirm 58.5 | HEK293 MP dye -56.3
Cc1sc2ncn3cnnc3c2c1C	none (no result: SUMO Mot1 rescue) | CHT act confirm 44.8 | HEK293 MP dye -40.6
O=C(Cc1cnc2ncnn2c1)N1CCc2c([nH]c3ccccc23)C1c1ccccn1 (configuration not stated)	none
C/C(=N\N=C(N)N)c1cccc([N+](=O)[O-])c1	CHT allo act 6.4 | CHT act confirm 27 | HEK293 MP dye -57
O=C1CSC(c2cccnc2)N1c1ccccc1 (configuration not stated)	none
N#Cc1cc2c(cc1NC(=O)CCn1cnnn1)OCO2	none
Fc1ccc(-c2nc3ccccc3[nH]2)cc1	none
COc1ccc(OC)c(-n2c(=S)[nH]c3cc(C(=O)NCCCN4CCCC4=O)ccc3c2=O)c1	none (no result: MEKK2 WT-MEK5, MEKK2mut PB1 HTS, MEKK3 PB1 HTS)
CCOC(=O)c1cc(-c2ccccc2)nc2c1c(C)nn2-c1ccccn1	CHT allo act 8.59 | CHT act confirm inactive | HEK293 MP dye inactive
COCCNC(=O)C1(S(=O)(=O)c2ccccc2)CC=CC1	none
CCOc1ccccc1NC(=O)CSc1nnc(-c2ccco2)n1Cc1ccco1	none
CCN1CCN(C(=O)CCn2c(=O)c3cccn3c3cccnc32)CC1	none | CHT act confirm 58 | HEK293 MP dye -30
CC(=O)N(CCC(c1ccco1)C(C)C)Cc1ccc(Cl)cc1 (configuration not stated)	CHT allo act 7.4 | CHT act confirm 26 | HEK293 MP dye inactive
CC(=O)Nc1ccc(S(=O)(=O)NCCCc2ccccc2)cc1	none
CCN(CC)CCn1c2ccccc2c2nc3ccc([N+](=O)[O-])cc3cc21	none
